# KLK7 zymogen act: proKLK7 (human) activation, primary screen. P49862. purified proKLK7, EDANS-DABCYL substrate fluorescence; 100% is mature enzyme control, 0% vehicle. activation, % at 7 µM. 370,000 compounds, 0.9% hits. AID 652039;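 active means activation above the mean of all tested compounds plus 3 SD, computed per campaign excluding outliers beyond control limits, cut at about 13% in these data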
# ADAM17 inh: inhibitors of human ADAM17; P78536; recombinant ADAM17, EDANS/DABCYL FRET peptide cleavage; inhibition, % at 6.95 µM; 370,000 compounds, 0.83% hits; AID 720648;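 active means inhibition above the mean of compounds lying between control limits plus 3 SD, set per campaign, cut at about 8.5% in these data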
# Target sequence (P78536 215-824 limits assumed): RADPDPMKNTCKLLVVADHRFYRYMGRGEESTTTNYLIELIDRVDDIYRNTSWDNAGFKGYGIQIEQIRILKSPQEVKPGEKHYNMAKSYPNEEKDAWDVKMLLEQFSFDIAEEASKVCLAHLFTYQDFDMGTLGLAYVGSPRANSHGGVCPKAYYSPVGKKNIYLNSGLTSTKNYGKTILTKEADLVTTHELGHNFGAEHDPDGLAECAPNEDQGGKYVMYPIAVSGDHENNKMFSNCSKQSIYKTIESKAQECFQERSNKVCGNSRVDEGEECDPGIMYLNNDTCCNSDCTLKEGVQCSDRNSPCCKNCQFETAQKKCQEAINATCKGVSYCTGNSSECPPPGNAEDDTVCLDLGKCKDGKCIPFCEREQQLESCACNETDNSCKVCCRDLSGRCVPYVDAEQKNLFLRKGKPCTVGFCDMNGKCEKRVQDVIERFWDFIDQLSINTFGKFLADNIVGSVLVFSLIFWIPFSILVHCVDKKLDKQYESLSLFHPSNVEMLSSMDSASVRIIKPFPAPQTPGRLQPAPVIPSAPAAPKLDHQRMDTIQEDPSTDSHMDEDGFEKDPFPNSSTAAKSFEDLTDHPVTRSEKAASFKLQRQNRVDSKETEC
# GRIN3A LBD mod: NR3A (human) ligand-binding domain modulation. NR3A LBD differential scanning fluorimetry, Tm shift; 0% = protein alone, 100% = glycine-bound protein. AID 1259313. 340,000 compounds, 2.5% hits. Tm shift relative to glycine control, % at 25 µM;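 active means melting temperature shift of at least 10% of the positive control shift, at one fixed dose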
# ADAM10 inh: inhibits human ADAM10. O14672. AID 720582. recombinant ADAM10, EDANS/DABCYL FRET peptide cleavage, 3 h. 370,000 compounds, 0.62% hits. inhibition, % at 7 µM;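 active means inhibition above a per-campaign cutoff equal to the mean of compounds falling between control-based bounds plus 3 SD, cut at about 20% in these data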
# FAS-TE inh: blocks the thioesterase domain of human fatty acid synthase. P49327. recombinant FAS-TE, OMFH fluorogenic substrate, fluorescence endpoint. inhibition, % at 15 µM. 360,000 compounds, 0.67% hits;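 active means compounds whose normalised, plate-corrected inhibition of enzyme fluorescence in the single-dose primary screen is 50% or more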
# FAS-TE inh conf: confirmation of human fatty acid synthase thioesterase inhibitors. shares compounds with FAS-TE inh. recombinant FAS-TE, OMFH fluorogenic substrate, fluorescence. inhibition, % at 15 µM. 2,300 compounds, 45% hits. AID 624325;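 active means compounds inhibiting the enzyme by at least 50% at 15 µM in any one of the replicates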
# A number is an active result; i = inactive; nt = not tested or not shown; ! = repeats disagree. A selection: hits, their analogues and other compounds. The true share with any hit is near 4.6%.
SMILES,KLK7 zymogen act,ADAM17 inh,GRIN3A LBD mod,ADAM10 inh,FAS-TE inh,FAS-TE inh conf
CC(=O)Nc1nc2ncccn2c1-c1ccccc1,i,i,nt,i,nt,nt
Cc1[nH]c2ccccc2c1C(=O)CSC(=S)N1CCN(C)CC1,i,i,i,i,i,nt
O=C(Nc1cc([N+](=O)[O-])ccc1N1CCOCC1)c1cccs1,i,i,i,i,i,nt
CCOC(=O)CC[C@@]1(C(=O)OCC)C[C@@H](CC(=O)N2CCN(C(=O)c3ccco3)CC2)C(=O)N2CCCC=C21,i,i,nt,i,nt,nt
COC(=O)c1cc(C(=O)Nc2nnc(CC(C)C)s2)cc([N+](=O)[O-])c1,i,i,i,i,51,i
O=C(C1CCC1)n1ccc2ccc(-c3ccc4ccn(Cc5ccccc5)c4c3)cc21,i,i,nt,i,nt,nt
CC(C)Oc1ccc(C2CC(=O)N(Nc3ccc([N+](=O)[O-])cc3[N+](=O)[O-])C2=O)cc1 (stereo unspecified),i,i,i,i,90,92
Cc1cc(C)c([N+](=O)[O-])cc1NCC(=O)N1CCN(c2ccccc2)CC1,i,i,i,i,78,66
C/C(=N\NC(=S)NC1CCCCC1)c1ccc(OC(F)F)cc1OC(F)F,i,i,i,i,57,i
COc1ccc(Cc2nc3c4c(ncn3n2)Oc2ccc3ccccc3c2C4c2ccc(OC)c(OC)c2)cc1 (stereo unspecified),i,i,i,i,59,i
O=C(NCCCn1ccnc1)c1cc2ccccc2oc1=O,i,i,i,i,i,nt
O=C(NCc1csc2ccc(Cl)cc12)Nc1cccc2ccccc12,i,i,i,i,i,nt
COC(=O)c1cc(C(=O)OCC(=O)NC2CCCC2)cc([N+](=O)[O-])c1,i,i,i,i,61,64
CCCc1ccc(OCc2nc(-c3ccc(NC(=O)c4cccs4)cc3)no2)cc1,i,i,i,i,i,nt
CCC12CN(C(=O)c3ccc([N+](=O)[O-])cc3)CC(CC)(CN(C(=O)c3ccc([N+](=O)[O-])cc3)C1)C2=O,i,i,i,i,58,i
CCOc1ccccc1Nc1nnc(SC(C)C(=O)Nc2nc(-c3ccccc3)cs2)s1 (stereo unspecified),i,i,i,i,76,i
CC1(C)CC[C@]2(C(=O)n3ccnc3)CC[C@]3(C)[C@H](C(=O)C=C4[C@@]5(C)C=C(C#N)C(=O)C(C)(C)[C@@H]5CC[C@]43C)[C@@H]2C1,i,i,i,i,96,68
COC(=O)c1ccccc1NC(=S)NC(NC(=O)COc1ccccc1)C(Cl)(Cl)Cl (stereo unspecified),i,i,i,i,71,i
CCOC1=C2[C@H](c3ccc(Cl)cc3)N(S(=O)(=O)c3ccc(C)cc3)C[C@H]2n2c(=O)n(-c3ccccc3)c(=O)n2C1,i,i,nt,i,56,i
NC(=O)c1ccc(C(F)(F)F)n(Cc2c(Cl)cccc2Cl)c1=O,i,i,i,i,50,i
O=C(c1ccc([N+](=O)[O-])cc1)N1CCC(Cc2ccccc2)CC1,i,i,i,i,59,54
COc1ccc(CN2C3=NC(c4ccccc4)CC(=O)N3/C(=C\c3ccccc3)C2c2ccccc2)c(OC)c1 (stereo unspecified),nt,i,nt,i,nt,nt
O=S(=O)(c1ccc(Cl)cc1)N1CCCC(c2nc(-c3ccc(F)cc3)no2)C1 (stereo unspecified),i,i,i,i,64,46
Cc1ccc(C)c(N2CCN(S(=O)(=O)c3ccc4c(c3)CC(=O)N4C)CC2)c1,i,i,i,i,i,nt
CCOC(=O)c1c(N)sc(C(=O)OC)c1C,i,i,i,i,i,nt
SMILES,KLK7 zymogen act,ADAM17 inh,GRIN3A LBD mod,ADAM10 inh,FAS-TE inh,FAS-TE inh conf
COc1ccc(NC2=Nc3ccccc3N3C2=Nc2c(c(C)nn2-c2ccc(C)cc2)C3c2cccnc2)cc1 (stereo unspecified),i,i,i,i,70,i
CCOC(=O)Cc1nc(N2CCCN(C(C)=O)CC2)c2c(C)c(C(=O)OCC)sc2n1,i,i,nt,i,nt,nt
O=C(CN1CCN(c2ncc(C(F)(F)F)cc2Cl)CC1)NCCNc1ncc(C(F)(F)F)cc1Cl,i,i,i,i,62,i
Cc1ccc(S(=O)(=O)N2CCN(C(=O)c3cc4c(C)nn(-c5ccccc5)c4s3)CC2)cc1,i,i,i,i,62,i
Cc1cc(C)c2nc(NC(=O)c3cccc(S(=O)(=O)N4CCc5ccccc54)c3)sc2c1,i,i,10,i,70,i
COC(=O)[C@]12C[C@H](CC(=O)NCCCCc3ccccc3)C(=O)N(CCc3ccc(OC)c(OC)c3)C1=C[C@H](C(C)C)O[C@@H]2C1CC1,i,i,nt,i,nt,nt
Cc1ccc(-c2nnc(Nc3ccc4c(c3)OCO4)c3ccccc23)cc1S(=O)(=O)NC(C)C,i,i,i,i,51,i
COc1ccc(-c2nnc(SCC(=O)Nc3ncc(C(F)(F)F)cc3Cl)n2CC(C)C)cc1,i,i,i,i,79,81
O=C(c1cc(COc2cccc(C(F)(F)F)c2)on1)N1C[C@@H]2CCC[C@H]1C2,i,i,i,i,56,24
COc1ccc([N+](=O)[O-])cc1NC(=O)CC1SC(=Nc2cccc(C)c2C)N(/N=C/c2cccc(OC)c2OC)C1=O (stereo unspecified),i,i,21!,i,87,i
CCCn1c(SCC(=O)Nc2ccccc2-c2ccccc2)nnc1-c1ccoc1C,i,i,i,i,60,74
COC(=O)[C@]12C[C@H](CC(=O)NCCc3ccccc3OC)C(=O)N(Cc3ccccc3)C1=C[C@H](COCc1ccccc1)O[C@@H]2C,i,i,nt,i,nt,nt
Cc1ccc(S(=O)(=O)N2C=C(c3ccccc3)c3ccccc3-c3ccccc32)cc1,nt,i,nt,i,nt,nt
CC(C)c1ccccc1NC(=O)[C@@H]1CCCN1S(=O)(=O)c1cccc2cccnc12,nt,i,nt,i,nt,nt
COC(=O)c1cc(C(=O)Nc2nnc(C3CC3)s2)cc([N+](=O)[O-])c1,i,i,i,i,51,60
Cc1cccc(C)c1NC(=O)[C@H]1CC(=O)O[C@@H]1c1ccccc1,i,i,nt,i,nt,nt
O=C(OCC(=O)N1CCN(c2ccccc2)CC1)c1cccc([N+](=O)[O-])c1,i,i,i,i,54,57
O=C(C[C@H]1C[C@H](C(=O)N2CCOCC2)[C@@]2(CCC3CCCC3)c3[nH]c4cc(-c5ccco5)ccc4c3CCN2C1=O)NCCC1=CCCCC1,nt,nt,i,nt,i,nt
COC(=O)c1ccccc1NC(=O)COC(=O)c1ccc(C)c(NC(=O)c2ccco2)c1,i,i,i,i,71,i
CCCc1cc(=O)[nH]c(SCC(=O)Nc2nc(-c3ccccc3)cs2)n1,i,i,i,i,i,nt
Cc1ccc(CN2CC(=O)N3[C@H]4c5cc(C)ccc5OC[C@@H]4[C@H](c4ccccc4)[C@]3(C)C2=O)cc1,i,i,i,i,52,i
